Screening results (PubChem BioAssay)
Only some compounds are listed: those with a hit (about 2.4% of all), similar ones and a draw of the others.
D2 ag-1 – activates the human D2 dopamine receptor; activation, % (test concentration not listed); 360,000 compounds, 0.084% hits; DiscoveRx PathHunter D2 beta-arrestin, luminescence, 90 min; 100% = 57 uM dopamine signal; P14416; in the data active means activation above about 40%; inconclusive means between about 15% and that limit
Target sequence (P14416 whole entry, looked up): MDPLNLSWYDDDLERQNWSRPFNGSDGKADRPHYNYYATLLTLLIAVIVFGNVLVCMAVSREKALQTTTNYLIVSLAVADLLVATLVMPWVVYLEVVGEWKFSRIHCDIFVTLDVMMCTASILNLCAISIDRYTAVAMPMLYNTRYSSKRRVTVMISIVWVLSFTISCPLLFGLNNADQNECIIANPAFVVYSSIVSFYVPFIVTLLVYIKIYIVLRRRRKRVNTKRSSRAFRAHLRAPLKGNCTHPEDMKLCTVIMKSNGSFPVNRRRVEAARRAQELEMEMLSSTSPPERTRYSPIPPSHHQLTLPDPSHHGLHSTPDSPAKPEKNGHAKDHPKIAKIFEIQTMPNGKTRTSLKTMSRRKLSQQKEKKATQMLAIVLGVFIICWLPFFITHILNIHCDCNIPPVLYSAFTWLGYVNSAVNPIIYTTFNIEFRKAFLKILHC
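DiscoveRx PathHunter D2 beta-arrestin cells (2,100/well) attached overnight, then compound-stimulated 90 min at 37 C in HBSS/10 mM HEPES/0.1% Tween-20 buffer; beta-galactosidase complementation read by luminescence after 1 h at ambient temperature. Dopamine 57 uM final (EC100) as control.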
D2 ag-2 – agonists of human D2 dopamine receptor. HEK293 T-REx D2 cells, calcium flux agonist mode. activation, % at 2 µM. AID 485358. 340,000 compounds, 0.53% hits;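 active means activation over 3 SD above normal in the single-dose calcium agonist read, cut at about 30% in these data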
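HEK293 Trex D2 cells, tetracycline-induced, o/n 30 C 5% CO2; no-wash Ca dye, RT 30–90 min; 10-cycle baseline, 23 nl cpd added, kinetic Ca read 180 s; agonist hits = positive Ca response.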
D2 PAM-1 – potentiates the human D2 dopamine receptor allosterically; P14416; DiscoveRx D2 beta-arrestin cells, luminescence, 90 min; 100% = 57 uM dopamine signal; potentiation, % (test concentration not listed); 360,000 compounds, 0.23% hits; AID 624464; in the data active means potentiation above about 50%; inconclusive means mostly about 30% to 49%
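PathHunter D2 cells, attached overnight at 37 deg C, received compound in DMSO plus dopamine at EC20 (50 nM final) for 90 min at 37 deg C. Beta-arrestin recruitment was read as luminescence after 1 h with detection reagent at ambient temperature.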
D2 antagonist – antagonists of human D2 dopamine receptor; P14416; HEK293 TREx D2 cells, calcium flux, dopamine EC80; inhibition, % at 10 µM; 340,000 compounds, 2% hits; AID 485344; in the data active means inhibition above about 30%; inactive means below that, where a call was filed
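Inhibition of EC80 dopamine-driven calcium flux, recorded kinetically, defines activity here; cells are a tetracycline-induced HEK293 T-REx line expressing force-coupled D2.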
D2 PAM-2 – D2 dopamine receptor (human) potentiation. AID 485347. P14416. 340,000 compounds, 0.34% hits. potentiation, % at 10 µM. HEK293 T-REx D2, calcium flux, EC20 dopamine potentiation;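 active means potentiation over 3 SD above the plate norm, cut at about 30% in these data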
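Potentiation of an EC20 dopamine calcium response measured kinetically over 180 s, after a preceding 180 s compound-only read flagging agonists. Cells: inducible Hek293 Trex D2 line, 4000/well, cultured overnight at 30 C before dye loading.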
Numbers stand for hits; - = inactive; ? = inconclusive; . = not tested or not shown.

SMILES	D2 ag-1	D2 ag-2	D2 PAM-1	D2 antagonist	D2 PAM-2
Cc1ccc(-c2c(C(=O)NCCc3ccccc3)oc(=O)c3ccccc23)cc1	.	-	.	.	-
Cc1c(C(=O)NCc2ccccc2Br)oc2c1-c1[nH]ncc1CC2	.	.	.	.	-
COc1ccc(OC)c(CNC(=O)c2ccc(C)c(NC(=O)c3nsc4ccccc34)c2)c1	.	-	.	.	-
Cc1ccc([N+](=O)[O-])cc1NC(=O)C1CCCC1	-	-	-	-	-
Oc1ccc(NCc2ccccc2OCc2ccccc2)cc1	?	-	97	-	-
COCCn1c(CCC(=O)Nc2ccc(C)c(Cl)c2)nc2cccnc21	.	-	.	.	-
CCNC(=S)NC1CC2CCC(C1)N2Cc1ccccc1 (stereo not drawn)	-	-	-	57	-
CN1C(=O)/C(=C/c2ccccc2OCc2ccccc2)NC1=S	-	-	-	-	-
Nc1ncccc1OCc1cccc(C(F)(F)F)c1	-	-	-	-	32
COc1ccc(CC(C)N2CCN(c3cccc(C(F)(F)F)c3)CC2)cc1OC (stereo not drawn)	-	-	-	74.3	-
Cc1ccc(NC(=O)NCc2ccccn2)cc1	-	-	-	59.3	-
CCN1CCN(C2=C(NS(=O)(=O)c3ccc(C)cc3)C(=O)c3ccccc3C2=O)CC1	-	-	-	39	-
COc1cc(C(=O)O/N=C(\N)c2ccncc2)cc(OC)c1OC	-	-	84	-	-
O=C(Nc1cccc([N+](=O)[O-])c1)C1CC(=O)N(C2CCCCC2)C1 (stereo not drawn)	-	-	-	31	-
COc1ccccc1N1CCN(C2CCN(C3CCC(c4ccccc4)CC3)CC2)CC1 (stereo not drawn)	.	-	.	45.1	-
C=CCN1C(=O)/C(=C\c2ccc(C)cc2)N=C1SCC(=O)NCCC	-	-	-	-	-
Cc1cc(C)cc(NC(=O)CN2CCN(c3ccccn3)CC2)c1	-	-	-	-	-
Cc1ccccc1C(=O)N1CCC(C(=O)N(C)CCOc2ccccc2)CC1	-	-	-	-	-
COc1ccc(S(=O)(=O)NC2CCCC2)cc1Br	-	-	-	31	-
COc1ccc(OC)c(C(=O)NC(CC(N)=O)c2ccc(N3CCN(c4ccccn4)CC3)c([N+](=O)[O-])c2)c1 (stereo not drawn)	-	-	-	32	-
NC(=O)C1(N2CCCCC2)CCN(C(=O)Nc2ccc(F)cc2)CC1	.	-	.	.	-
Cc1noc(C)c1S(=O)(=O)N1CCN(c2ccccc2)CC1	-	-	-	38.4	-
CN(C)c1ccc(/C=C/c2ccc3ccccc3n2)cc1	-	-	-	-	-
CCN(CC)CCNC(=O)c1cn(-c2ccccc2)nc1-c1cccs1	-	-	-	37	-
COc1ccc(-c2cc3ccc(O)c(CN4CCC(C)CC4)c3oc2=O)cc1	.	-	.	.	.
SMILES	D2 ag-1	D2 ag-2	D2 PAM-1	D2 antagonist	D2 PAM-2
CC(C)(C)C#CC(CCc1ccccc1)OS(N)(=O)=O (stereo not drawn)	.	-	.	-	-
CCC(C)Sc1nc2c(c(=O)[nH]c(=O)n2C)n1CCc1ccccc1 (stereo not drawn)	-	-	-	-	-
COc1ccc(CNC(=O)C2(C)Cc3c(-c4ccc(N(C)C)cc4)ccnc3O2)cc1OC (stereo not drawn)	-	.	-	.	.
Cc1ccccc1NC(=O)Cn1nnc(-c2ccc(CN3CCC(C)CC3)cc2)n1	-	-	-	33	-
O=C(OCC(=O)N1CCCC1)c1c[nH]c2ccccc12	-	-	-	-	-
CC1CCC(NC(=O)COC(=O)CSc2ccc(C(N)=O)cc2[N+](=O)[O-])CC1 (stereo not drawn)	-	-	-	-	-
CCOC(=O)c1c(NC(=O)COC(=O)CNC(=O)c2ccc(Cl)cc2Cl)sc(C(=O)N(C)C)c1C	-	-	-	-	32
COc1ccc(-c2c(C)[nH]n3c(=O)c(Cc4ccccc4)c(C)nc23)cc1OC	-	-	-	34.9	-
Cc1ccc(N(C)C(=O)C2CCN(S(=O)(=O)c3c(C)noc3/C=C/c3c(C)cc(C)cc3C)CC2)cc1	.	-	.	.	-
COc1ccc(NC(=O)C2CC(=O)N(c3cccc(C)c3C)C2)cc1 (stereo not drawn)	-	-	-	31.1	-
O=C(NNc1nc2cc3c(cc2s1)OCO3)c1cccc(F)c1	-	-	-	40	-
COc1ccc(NC(=O)c2oc3ccccc3c2NC(=O)Cc2coc3c(C)c(C)ccc23)cc1	.	-	.	.	-
